Records with an inconclusive call do not appear. The source made the active and inactive calls. Unless noted, calls follow the shape of the full dose curve.
assay: S16 Schwann cell PMP22 intronic element firefly luciferase assay (AID 624032; active = well fitted inhibition curve with a large enough effect; also: nearly all actives have a fitted effect of over 30% in size;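 as to activity change, negative = inhibition: plate controls were DMSO for no effect and PTC124 positive control mean for full effect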); settings: S16 rat Schwann cells, PMP22 element FLuc, 24 h; series mostly up to 57.5 µM; activity change, negative = inhibition: at the top concentration
How it was run: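 Rat S16 Schwann cells stably carrying a PMP22 intronic element-driven Fluc reporter were seeded overnight, then exposed to compounds for 24 h at 37 °C. Luminescence was normalized to PTC124 (positive control) and DMSO (0% activity).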
Potency is read from the fitted curve at half-maximal effect.

SMILES | activity change, negative = inhibition | Potency
CCC(=O)NCCC1CCc2ccc3c(c21)CCO3 (stereo unspecified) | -17.2% (inactive) | –
Cc1ccccc1OCC(O)CNCCOc1ccc(C(N)=O)cc1 (stereo unspecified) | 22.9% (inactive) | –
CC(=O)Oc1cc(C)c(OC(C)=O)c2ccccc12 | – | 28.7 µM (active)
COCC(=O)Nc1cc(Sc2ccccc2)ccc1N=C(NC(=O)OC)NC(=O)OC | 14.9% (inactive) | –
O=C(Nc1ccc(Br)cc1)c1cc(Br)c(Br)s1 | 105% (inactive) | –
Cc1c(C)c2c(c(C)c1O)CC[C@@](C)(CCC[C@H](C)CCC[C@H](C)CCCC(C)C)O2 | 1.31% (inactive) | –
Clc1cc(Cl)c(OCC#CI)cc1Cl | – | 28.7 µM (active)
CN(C)CCCN1c2ccccc2C(C)(C)c2ccccc21 | -7.48% (inactive) | –
CCCCCCCCCCCCCC[n+]1ccc(C)cc1 | – | 2.56 µM (active)
C=CCSSSCC=C | -29.2% (inactive) | –
CN1C(=O)CN2CCc3ccccc3C2c2cc(Cl)ccc21 (stereo unspecified) | -22.5% (inactive) | –
C#C[C@]1(O)CC[C@H]2[C@@H]3CCC4=CCCC[C@@H]4[C@H]3C(=C)C[C@@]21CC | -54.6% (inactive) | –
O=C(Nc1cccc(C(F)(F)F)c1)c1cc(Br)cc(Br)c1O | 13.4% (inactive) | –
CC[C@@]1(O)C(=O)OCc2c1cc1n(c2=O)Cc2cc3c([N+](=O)[O-])cccc3nc2-1 | – | 0.203 µM (active)
CCN(CC)CCOc1ccc(-c2nc3cc(Cl)ccc3s2)cc1 | 19.5% (inactive) | –

assay: S16 Schwann cell PMP22 intronic element beta-lactamase assay (AID 624044); settings: S16 rat Schwann cells, PMP22 element beta-lactamase FRET, 24 h; series mostly up to 38.3 µM; ratio activity, negative = inhibition: at the top concentration; also: nearly all actives have a fitted effect of over 15% in size;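 as to ratio activity, negative = inhibition: 0% = DMSO and -100% = potassium clavulanate positive control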
How it was run: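 Rat S16 Schwann cells with beta-Lac driven by a PMP22 intronic element, compound-treated 24 h at 37 °C. LiveBLAzer FRET B/G read: 460 nm normalized to potassium clavulanate vs DMSO; 535 nm FRET as viability; concentration-effect curves classified.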

SMILES | ratio activity, negative = inhibition | Potency
CCC(=O)NCCC1CCc2ccc3c(c21)CCO3 (stereo unspecified) | -4.66% (inactive) | –
Cc1ccccc1OCC(O)CNCCOc1ccc(C(N)=O)cc1 (stereo unspecified) | -2.28% (inactive) | –
CC(=O)Oc1cc(C)c(OC(C)=O)c2ccccc12 | -9.91% (inactive) | –
COCC(=O)Nc1cc(Sc2ccccc2)ccc1N=C(NC(=O)OC)NC(=O)OC | 0.507% (inactive) | –
O=C(Nc1ccc(Br)cc1)c1cc(Br)c(Br)s1 | -18% (inactive) | –
CCCCC(C)(O)C/C=C/[C@H]1[C@H](O)CC(=O)[C@@H]1CCCCCCC(=O)OC (stereo partly specified) | -41.6% (inactive) | –
Nc1c(N=Nc2ccc(-c3ccc(N=Nc4cc(S(=O)(=O)O)c5ccccc5c4N)cc3)cc2)cc(S(=O)(=O)O)c2ccccc12 | -2.03% (inactive) | –
Cc1c(C)c2c(c(C)c1O)CC[C@@](C)(CCC[C@H](C)CCC[C@H](C)CCCC(C)C)O2 | -6.63% (inactive) | –
CCCC(=O)O[C@]1(C(=O)CCl)[C@H](C)C[C@@H]2[C@H]3CCC4=CC(=O)C=C[C@]4(C)[C@@]3(F)C(=O)C[C@@]21C | -3.56% (inactive) | –
CCOC(=O)C1=C(C)NC(C)=C(C(=O)OCC)C1c1ccccc1C=CC(=O)OC(C)(C)C | 0.59% (inactive) | –
O=S(=O)(O)c1ccc2c(N=Nc3ccc(S(=O)(=O)O)c4ccccc34)c(O)c(S(=O)(=O)O)cc2c1 | 5.78% (inactive) | –
O=C(O)c1cc(O)c2c(c1)[O][Bi][O]2 | 1.89% (inactive) | –
Nc1ncnc2c1ncn2[C@@H]1O[C@H](COP(=O)(O)OP(=O)(O)OP(=O)(O)O)[C@@H](O)[C@H]1O | 3.01% (inactive) | –
CC(NNC(=O)c1ccccc1)c1ccccc1 (stereo unspecified) | 0.919% (inactive) | –
COC(C(=O)C(O)C(C)O)C1Cc2cc3cc(OC4CC(OC5CC(O)C(O)C(C)O5)C(O)C(C)O4)c(C)c(O)c3c(O)c2C(=O)C1OC1CC(OC2CC(OC3CC(C)(O)C(O)C(C)O3)C(O)C(C)O2)C(O)C(C)O1 (stereo unspecified) | – | 22.4 µM (active)
CC(C)N=c1cc2n(-c3ccc(Cl)cc3)c3ccccc3nc-2cc1Nc1ccc(Cl)cc1 | 3.01% [at 17.1 µM] (inactive) | –

SMILES | ratio activity, negative = inhibition | Potency
CN(C)CCCN1c2ccccc2C(C)(C)c2ccccc21 | -0.531% (inactive) | –
CCCCCCCCCCCCCC[n+]1ccc(C)cc1 | – | 19.9 µM (active)
Oc1cc(O)c2c(c1)OC(c1ccc(O)c(O)c1)C(O)C2 (stereo unspecified) | 3.95% (inactive) | –
CC(Cc1ccc(O)c(O)c1)C(C)Cc1ccc(O)c(O)c1 (stereo unspecified) | – | 22.4 µM (active)
CC1(C)S[C@@H]2[C@H](NC(=O)[C@@H](NC(=O)N3CCNC3=O)c3ccccc3)C(=O)N2[C@H]1C(=O)O | -3.07% [at 17.1 µM] (inactive) | –
C=CCSSSCC=C | -4.19% (inactive) | –
O=C(O)c1cc(=O)c2c3nc4ccccc4oc-3cc(=O)c2[nH]1 | -6.83% (inactive) | –
CN1C(=O)CN2CCc3ccccc3C2c2cc(Cl)ccc21 (stereo unspecified) | -5.36% (inactive) | –
C#C[C@]1(O)CC[C@H]2[C@@H]3CCC4=CCCC[C@@H]4[C@H]3C(=C)C[C@@]21CC | -5.9% (inactive) | –
CO[C@H]1C[C@@H]2CC[C@@H](C)[C@@](O)(O2)C(=O)C(=O)N2CCCC[C@H]2C(=O)O[C@H]([C@H](C)C[C@@H]2CC[C@@H](OCCO)[C@H](OC)C2)CC(=O)[C@H](C)/C=C(\C)[C@@H](O)[C@@H](OC)C(=O)[C@H](C)C[C@H](C)/C=C/C=C/C=C/1C | -0.697% (inactive) | –
CC[C@@]1(O)C(=O)OCc2c1cc1n(c2=O)Cc2cc3c([N+](=O)[O-])cccc3nc2-1 | – | 1.41 µM (active)
CCN(CC)CCOc1ccc(-c2nc3cc(Cl)ccc3s2)cc1 | -14.6% (inactive) | –
CO[C@H](C(=O)[C@@H](O)[C@@H](C)O)C1Cc2cc3cc(O[C@H]4C[C@@H](O[C@H]5C[C@@H](O)[C@H](O)[C@@H](C)O5)[C@@H](O)[C@@H](C)O4)c(C)c(O)c3c(O)c2C(=O)[C@H]1O[C@H]1C[C@@H](O[C@H]2C[C@@H](O[C@H]3C[C@](C)(O)[C@H](O)[C@@H](C)O3)[C@H](O)[C@@H](C)O2)[C@H](O)[C@@H](C)O1 (stereo partly specified) | – | 22.4 µM (active)
O=S(=O)(O)c1cc(O)c2c(N=Nc3ccc(Nc4ccccc4)c4c(S(=O)(=O)O)cccc34)cc(S(=O)(=O)O)cc2c1 | 0.127% (inactive) | –
O=C(COc1ccc(Cl)cc1)OCCNC12CC3CC(CC(C3)C1)C2 | -0.334% (inactive) | –
